Experimental findings from PubChem BioAssay AID2533 (National Center for Advancing Translational Sciences (NCATS), 2010) are described below.

Results filed as inconclusive are left out. A call without a number means that no potency is given here. Calls of active or inactive are those of the source. Calls come from the whole dose curve; as a rule, active = well fitted activation curve with a large enough effect; inconclusive = small, poorly fitted or top-dose-only effect; inactive = flat fitted curve, though single readings scatter.
Potency is the fitted concentration of half-maximal effect.

Sequence of Pyruvate kinase PKM (Homo sapiens) (P14618 whole entry, looked up, canonical isoform): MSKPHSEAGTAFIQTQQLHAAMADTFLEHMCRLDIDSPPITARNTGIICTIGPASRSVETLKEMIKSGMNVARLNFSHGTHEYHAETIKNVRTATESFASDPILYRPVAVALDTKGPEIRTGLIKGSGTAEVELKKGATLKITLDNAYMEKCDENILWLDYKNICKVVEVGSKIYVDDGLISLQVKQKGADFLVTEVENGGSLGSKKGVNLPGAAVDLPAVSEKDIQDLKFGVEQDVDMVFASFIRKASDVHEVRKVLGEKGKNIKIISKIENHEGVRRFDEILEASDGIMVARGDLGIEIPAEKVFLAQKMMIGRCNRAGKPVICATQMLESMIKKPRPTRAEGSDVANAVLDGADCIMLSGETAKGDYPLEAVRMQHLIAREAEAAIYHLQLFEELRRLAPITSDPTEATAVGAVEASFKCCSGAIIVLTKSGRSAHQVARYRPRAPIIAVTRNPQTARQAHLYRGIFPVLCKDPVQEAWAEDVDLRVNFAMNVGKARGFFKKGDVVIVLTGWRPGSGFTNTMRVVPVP

The test concerns the target Pyruvate kinase PKM (Homo sapiens) (UniProt P14618). Briefly: Confirmation Concentration-Response Assay for Activators of Human Muscle isoform 2 Pyruvate Kinase: for Probe SAR. Note: nearly all actives have a fitted effect of over 60% in size. Particulars: purified PKM2, ATP generation, Kinase-Glo luminescence; series mostly up to 57.5 µM. The source says:
NIH Chemical Genomics Center [NCGC]
Matthew G. Vander Heiden, M.D., Ph.D. [Harvard Medical School, 77 Avenue Louis Pasteur, Boston, MA 02115]
Human pyruvate kinase muscle 2 (hPK-M2) enzyme was supplied as a highly purified (>95% pure) preparation from Harvard Medical School and assayed for its ability to generate ATP from ADP using phosphoenolpyruvate (PEP) as a substrate. ATP generation was detected in a coupled reaction by luciferase-mediated luminescence, an ATP-dependent process. […] The enzyme was assayed at an intermediate level of activity to screen for both inhibitors and activators.
NCGC Assay Protocol Summary:
Three uL of substrate mix (at r.t.) in assay buffer (50 mM Imidazole pH7.2, 50 mM KCl, 7 mM MgCl2, 0.01% Tween 20, 0.05% BSA) was dispensed into white solid bottom 1,536 well microtiter plates so that the final concentrations of substrates in the assay were 0.1 mM ADP and 0.5 mM PEP. 23 nL of compound were delivered by a pin tool and 1 uL of enzyme mix (final concentration of 0.1 nM) in assay buffer (4 degree Celsius) was added. Plates were incubated at room temperature for 1 hour. Two uL of detection mix (Kinase-Glo, Promega; at 4 degree Celsius protected from light) was added and luminescence read by a ViewLux (Perkin Elmer) at 1 second exposure/plate. Data were normalized to the uninhibited (column 3) and AC100 inhibition (no enzyme in column 2). To monitor activation, the first column contained a titration of the activator, NCGC00031955-03 (16-point 1:2 dilutions in duplicate starting at 57 uM) and the first 16 rows of column 4 contained 57 uM of NCGC00031955-03.
For orientation: In Kinase-Glo more light means more ATP remaining.
`O=S1(=O)N=C(Oc2cccc(-c3ccccc3)c2)c2ccccc21`: the Potency result was “inactive”.
Consider `CC(=O)Nc1cccc(S(=O)(=O)N2CCN(S(=O)(=O)c3c(F)cccc3F)CC2)c1`, for which the Potency is 14.6 µM (active).
Then `Cc1ccc(NS(=O)(=O)c2cccc(Cl)c2)cc1C`, with 16.3 µM (active); and `Cc1ccc2nc(-c3ccc(C)o3)c(NC3CCCC3)n2c1`, with “inactive”.
As to `O=C1c2ccccc2C(=O)N1c1ccc2ncccc2c1`, the Potency entry was “inactive”.
On to `Cc1ccc(NS(=O)(=O)c2ccc3ccccc3c2)cc1C`, for which the Potency is 41.1 µM (active).
The result for `O=S1(=O)N=C(Oc2ccccc2C(F)(F)F)c2ccccc21` reads “inactive”; that for `Cc1ccc(NS(=O)(=O)c2ccc3c(c2)NC(=O)CO3)cc1C`, 20.6 µM (active).
The result for `Nc1cc(S(=O)(=O)N2CCN(S(=O)(=O)c3ccc4c(c3)OCCO4)CC2)ccn1` reads 3.26 µM (active); that for `Cc1ccc(Nc2c(-c3ccc(C)o3)nc3cccc(C)n23)cc1`, “inactive”.
The result for `Nc1ccc(S(=O)(=O)N2CCN(S(=O)(=O)c3ccc4c(c3)OCCO4)CC2)cc1` reads 0.366 µM (active).
Regarding `O=C1c2ccccc2C(=O)N1c1ncccc1O`, the Potency entry was “inactive”.
Then `COc1ccc(N2C(=O)c3ccccc3S2(=O)=O)cc1`, with “inactive”; and `Cc1ccc(NS(=O)(=O)c2ccc3c(c2)CCC(=O)N3)cc1C`, with 0.651 µM (active); and `COc1cc(F)c(S(=O)(=O)N2CCCN(S(=O)(=O)c3ccc4c(c3)OCCO4)CC2)c(F)c1`, with 0.058 µM (active).
The result for `COc1ccc(Nc2c(-c3ccc(C)o3)nc3ccccn23)cc1` reads “inactive”; that for `Cc1ccccc1Nc1c(-c2ccccc2)nc2cccc(C)n12`, “inactive”; that for `Cc1ccccc1N(C)C1=N[S+](=O)([O-])c2ccccc21`, “inactive”.
Consider `O=S1(=O)N=C(N2CCOCC2)c2ccccc21`, for which the Potency result is “inactive”.
Then `CC(=O)Nc1cccc(S(=O)(=O)N2CCCN(S(=O)(=O)c3ccc4c(c3)OCCO4)CC2)c1`, with 1.3 µM (active).
For `O=C1c2ccccc2C(=O)N1c1cccnc1`, the Potency entry was “inactive”.
Then `O=C1CCc2cc([S+](=O)([O-])Nc3ccc(N[S+](=O)([O-])c4ccc5c(c4)CCC(=O)N5)cc3)ccc2N1`, with “inactive”.
On to `COc1cc(F)c(S(=O)(=O)N2CCN(S(=O)(=O)c3cccs3)CC2)c(F)c1`, for which the Potency is 0.0366 µM (active).
Then `COc1ccc(-c2sc(N)nc2-c2ccccc2)cc1`, with “inactive”; and `O=C1c2ccccc2C(=O)N1c1ccccc1O`, with “inactive”.
Then `Cc1cccc(OC2=NS(=O)(=O)c3ccccc32)c1`, with “inactive”.
The result for `COc1ccc(NS(=O)(=O)c2ccccc2C(=O)O)cc1` reads “inactive”.
With `O=S1(=O)N=C(Oc2ccc(-c3ccccc3)cc2)c2ccccc21`, the Potency entry was “inactive”.
Then `COc1ccc(-c2nc3cccc(C)n3c2Nc2ccc(C)cc2)cc1`, with “inactive”; and `Cc1ccc(-c2nc3cnccn3c2Nc2ccc(C(C)C)cc2)o1`, with “inactive”.
Then `COc1ccccc1OC1=NS(=O)(=O)c2ccccc21`, with “inactive”; and `CC(=O)N1CCc2cc(S(=O)(=O)Nc3ccc(C)c(C)c3)ccc21`, with 1.63 µM (active).
Then `Cc1ccc(-c2nc3ccc(Cl)cn3c2Nc2ccccc2)o1`, with “inactive”.
Consider `CCCCN1C(=O)c2ccccc2C1=O`, for which the Potency result is “inactive”.
Then `CC(=O)Nc1ccc(OC2=NS(=O)(=O)c3ccccc32)cc1`, with “inactive”; and `COc1cc(F)c(S(=O)(=O)N2CCCN(S(=O)(=O)c3ccc(N)cc3)CC2)c(F)c1`, with 1.3 µM (active).
Then `O=S1(=O)N=C(Oc2ccc(Cl)cc2)c2ccccc21`, with “inactive”; and `Cc1c(Cl)cccc1NS(=O)(=O)c1cc2c(cc1F)NC(=O)CC2`, with 3.66 µM (active).
Take `COc1ccc(NS(=O)(=O)c2ccccc2)cc1NS(=O)(=O)c1ccccc1`: the Potency entry is “inactive”.
The result for `Cc1cc(NS(=O)(=O)c2ccc3c(c2)CCC(=O)N3)ccc1Cl` reads 0.517 µM (active).
